Measured values: PubChem BioAssay (NCI)
About 79,000 compounds went through this panel and 15% of them were active in at least one assay; those are over-represented in the sample as a whole. Active and inactive are the calls of the source. No stated cut-off is given here; in the data, active means growth inhibition above about 70%; inactive means the rest.

Key:
[1] = NCI Yeast Anticancer Drug Screen. Data for the rad50 strain (AID 155);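 further: 0% = growth of vehicle-only cultures of the same strain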; conditions: S. cerevisiae rad50 strain growth inhibition; at 50.0 µM; hits give high values
Method in brief: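 DNA repair mutant yeast, compound exposure, growth read-out; inhibition is taken relative to vehicle.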

[2] = NCI Yeast Anticancer Drug Screen. Data for the mec2-1 strain (AID 157); conditions: S. cerevisiae mec2-1 strain, at 50.0 µM, hits give high values
Method in brief: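 Readout is yeast growth inhibition, normalised to vehicle-treated controls, in the mec2-1 strain exposed to compound.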

[3] = NCI Yeast Anticancer Drug Screen. Data for the sgs1 mgt1 strain (AID 161);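 further: 0% = growth of cultures given vehicle only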; conditions: S. cerevisiae sgs1 mgt1 strain, at 50.0 µM, hits give high values
Method in brief: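 Compounds are added to genetically altered yeast, and growth is compared with cultures given vehicle alone to give percent inhibition.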

[4] = NCI Yeast Anticancer Drug Screen. Data for the cln2 rad14 strain (AID 165);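 further: 0% = growth equal to vehicle treated cultures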; conditions: S. cerevisiae cln2 rad14 strain, at 50.0 µM, hits give high values
Method in brief: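 Relative to vehicle controls, growth inhibition of compound-treated cln2 rad14 yeast was recorded.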

[5] = NCI Yeast Anticancer Drug Screen. Data for the bub3 strain (AID 167); conditions: S. cerevisiae bub3 mutant strain, at 50.0 µM, hits give high values
Method in brief: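 In this screen, a yeast mutant lacking normal mitotic checkpoint function is challenged with compound. Relative growth versus vehicle gives the inhibition value.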

[6] = NCI Yeast Anticancer Drug Screen. Data for the mlh1 rad18 strain (AID 175); conditions: S. cerevisiae mlh1 rad18 strain growth inhibition; at 50.0 µM; hits give high values
Method in brief: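 Test agents were incubated with a yeast strain of defined genotype (DNA damage repair defect). Inhibition of growth was derived by comparison with vehicle-exposed cultures.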

Measured: growth inhibition

CCCCN=CC(Cl)(Cl)C(=O)OCC
inactive: [1] -13.2% | [2] -21.6% | [3] -8.35% | [4] 4.05% | [5] -10.9% | [6] -19.7%

CCOC(=O)C(/C=C/C(C)C)(CC)C(=O)OCC
inactive: [1] -8.75% | [2] 11.2% | [3] 8.2% | [4] 44.8% | [5] -6.95% | [6] 24.4%

CC(C)[C@@H]1CC[C@@H](C)C[C@H]1N
inactive: [1] -16.7% | [2] 7.8% | [3] -8.85% | [4] -35.5% | [5] 3.95% | [6] -11.2%

O=[N+]([O-])c1ccc(COP(=O)(O)OCc2ccc([N+](=O)[O-])cc2)cc1
inactive: [1] -1.5% | [2] 10.9% | [3] 13.1% | [4] -9.55% | [5] 11.2% | [6] 15.4%

COc1c2ccoc2c(OC)c2oc(=O)ccc12
inactive: [1] 13.3% | [2] -23.6% | [3] 11.7% | [4] 17.2% | [5] -4% | [6] -2.45%

COc1ccc(S(=O)Cc2cc(OC)c(OC)c(OC)c2)cc1 (configuration not stated)
inactive: [1] -7.9% | [2] -19.9% | [3] -61.7% | [4] -19.8% | [5] -14.3% | [6] -23.7%

O=C1NCC(C2CC2)(C2CC2)O1
inactive: [1] 8.85% | [2] -16.9% | [3] -5.7% | [4] -34% | [5] 8.7% | [6] -21%

COCCCN1C(=O)C2c3[nH]c4ccccc4c3C3CCC(C(C)(C)C)CC3C2C1=O (configuration not stated)
inactive: [1] 34.9% | [2] 8.55% | [3] 21.9% | [4] 45.4% | [5] 35.1% | [6] 49.5%

COc1ccc(OC)c2cc3c(cc12)C(=O)c1ccccc1C3=O
inactive: [1] 10.6% | [3] 25.2% | [6] 46.9%
active: [2] 70.2% | [4] 90.7% | [5] 94.6%

CCCNC(=O)c1nc(SC)sc1NC(=O)c1ccccc1
inactive: [1] 10.3% | [2] 3.5% | [3] -50.1% | [4] 17.6% | [5] 1.95% | [6] 10.9%

Cc1ccc(O)c(C(C)C)c1
inactive: [1] -26.4% | [2] -48.8% | [3] -34.4% | [4] -16.1% | [5] -40.2% | [6] -8.6%

CCN1N=CSC12C(=O)N(c1ccccc1)C(=O)N2c1ccccc1 (configuration not stated)
inactive: [1] -20.6% | [2] -15.1% | [3] -31.9% | [4] 0.35% | [5] -14.7% | [6] -38.6%

COC(=O)c1c(-c2ccccc2)cc2c3cc(-c4ccccc4)c(C(=O)OC)n3c3ccccc3n12
inactive: [1] -2.35% | [2] -4.55% | [3] -31.5% | [4] -23.9% | [5] -1.95% | [6] -10.6%

C#CC(C)(C)OCC(O)CCl (configuration not stated)
inactive: [1] 1.85% | [2] 5.65% | [3] 1.65% | [4] -28.8% | [5] -15.4% | [6] 2.45%

CCCCOC(=O)CCCCCCCCC(=O)OCCCC
inactive: [1] 23.6% | [2] -9% | [3] 2.05% | [4] -14.1% | [5] 0.2% | [6] 28.4%

O=C(O)C(C(=O)O)C(O)c1c2ccccc2cc2ccccc12 (configuration not stated)
inactive: [1] -10.3% | [2] 16% | [3] -4.35% | [4] -47.6% | [5] 0.6% | [6] -1.05%

CCN(CC)C(=O)C(C(=O)OC)c1ccccc1 (configuration not stated)
inactive: [1] -4.6% | [2] -9.75% | [3] 7.8% | [4] -27.6% | [5] 10% | [6] 7.1%

C=CCOC(=O)Nc1cccc(O)c1
inactive: [1] 16.9% | [2] -5.95% | [3] 3.2% | [4] -57.6% | [5] -29.6% | [6] 1.4%

O=C1Cc2c(-c3ccccc3)cc(-c3ccccc3)nc2-c2ccccc2N1
inactive: [1] -4.2% | [2] 39.2% | [3] 39% | [4] 25.7% | [5] 29.2% | [6] 41.2%

CC(Br)C(=O)NCC(=O)NCC(=O)O (configuration not stated)
inactive: [1] 31.9% | [2] -14.9% | [3] -4.2% | [4] 16.4% | [5] 16.9% | [6] -4.75%

C/C(CC(=O)Nc1cc(C)ccc1C)=N/N=C(N)N
inactive: [1] -24.6% | [2] -28.3% | [3] -11.5% | [4] 17.8% | [5] -22.9% | [6] -8.55%

C=CCOC(=O)CCC(C#N)(C#N)CCC(=O)OCC=C
inactive: [1] -9.55% | [2] -7.1% | [3] -0.4% | [4] -25.8% | [5] 50.5% | [6] 15.3%

CCOc1ccc(N=Nc2c(C)nn(C(N)=S)c2OCC)cc1
inactive: [1] -54.6% | [2] -21.6% | [3] 11.6% | [4] -38.5% | [5] -5.25% | [6] -7.35%

CC(=O)n1c(N)nc2ccccc21
inactive: [1] 21.3% | [2] -2.85% | [3] 6.95% | [4] 3.4% | [5] 1.45% | [6] 28.8%

Cc1ccc(S(=O)(=O)N2CCCN(S(=O)(=O)c3ccc(C)cc3)COC2)cc1
inactive: [1] 4.1% | [2] 11.6% | [3] -8.4% | [4] 3.1% | [5] -10.4% | [6] -1.25%

CC(O)C1CCCCN1 (configuration not stated)
inactive: [1] 2.6% | [2] -1.1% | [3] -8.85% | [4] 10.4% | [5] 14.2% | [6] -0.9%

Cc1nc(-c2ccccc2)ncc1C(O)CN(C)C (configuration not stated)
inactive: [1] -4.7% | [2] -6.45% | [3] 5.35% | [4] 2.35% | [5] -30.4% | [6] -6.6%

CN(/N=C(\C(=O)O)c1ccccc1)C1=NCCN1
inactive: [1] -12% | [2] -7.95% | [3] -4.65% | [4] 41.2% | [5] -1.4% | [6] 9.3%

CS/N=C(\c1ccccc1)N(C)C
inactive: [1] -23.9% | [2] -4.05% | [3] -1.45% | [4] -25.1% | [5] -1.6% | [6] 3.35%

O=C(C[n+]1ccccc1-c1ccccn1)c1ccc(-c2ccccc2)cc1
inactive: [1] 7.9% | [2] 10.7% | [3] 22.4% | [4] -14.7% | [5] 1% | [6] 34.6%

C/C(=C\c1ccc(Cl)cc1)C(C)(C)C(=O)O
inactive: [1] 15.1% | [2] -23.2% | [3] -1.25% | [4] -6.95% | [5] 11% | [6] 19.6%

CCN(CC)CCNc1ccc2ncn3c4ccccc4c(=O)c1c23
inactive: [1] 19.9% | [2] 8.85% | [3] -16.1% | [4] 33.1% | [5] 29.1% | [6] 42.9%

CCOC(=O)C1=NN(c2ccccc2)C(=O)/C1=C\n1c(=S)sc2ccccc21
inactive: [1] -7.25% | [2] -24.4% | [3] -6.5% | [4] -16.1% | [5] -11.8% | [6] -2.4%

C/C(=C1\SC(=S)N(C2OC(CO)C(O)C(O)C2O)C1=O)c1ccco1 (configuration not stated)
inactive: [1] -14% | [2] -9.3% | [3] -33.2% | [4] -0.85% | [5] -3.3% | [6] -32.9%

Cc1ccc(S(=O)(=O)N/N=C2/C(=N/NS(=O)(=O)c3ccc(C)cc3)C3CCC2C3)cc1
inactive: [1] 6.7% | [2] 4.85% | [3] -2.75% | [4] -29.2% | [5] -1.7% | [6] -6.45%

O=C1C(c2ccccc2)C(c2ccccc2)C(c2ccccc2)C1c1ccccc1 (configuration not stated)
inactive: [1] 52% | [2] 1.05% | [3] 15.9% | [4] 5.65% | [5] -4.3% | [6] 5.65%

CC(=O)NC(CCCCN)C(=O)NCc1ccccc1 (configuration not stated)
inactive: [1] -1.95% | [2] -12% | [3] -12.1% | [4] 11.1% | [5] -19% | [6] -20.4%
